# For some assays here: Measured potencies and affinities stand elsewhere.
# Key:
# Design in all cases: scale not given: direction of the effect not stated beside the values
# [1] = biological target: Protein translocase subunit SecA (Escherichia coli (strain K12)) (UniProt P10408); assay: Assay to Identify E. coli SecA ATPase Inhibitors; format: functional; conditions: 30 µM
# [2] = biological target: T1, Ubiquitin-activating enzyme e1, putative (Leishmania donovani (strain BPK282A1)) (UniProt E9BSI1); assay: Leishmania donovani Ubiquitin Activating Enzyme (LdE1); format: functional; conditions: 30 µM
# T1 sequence (whole entry): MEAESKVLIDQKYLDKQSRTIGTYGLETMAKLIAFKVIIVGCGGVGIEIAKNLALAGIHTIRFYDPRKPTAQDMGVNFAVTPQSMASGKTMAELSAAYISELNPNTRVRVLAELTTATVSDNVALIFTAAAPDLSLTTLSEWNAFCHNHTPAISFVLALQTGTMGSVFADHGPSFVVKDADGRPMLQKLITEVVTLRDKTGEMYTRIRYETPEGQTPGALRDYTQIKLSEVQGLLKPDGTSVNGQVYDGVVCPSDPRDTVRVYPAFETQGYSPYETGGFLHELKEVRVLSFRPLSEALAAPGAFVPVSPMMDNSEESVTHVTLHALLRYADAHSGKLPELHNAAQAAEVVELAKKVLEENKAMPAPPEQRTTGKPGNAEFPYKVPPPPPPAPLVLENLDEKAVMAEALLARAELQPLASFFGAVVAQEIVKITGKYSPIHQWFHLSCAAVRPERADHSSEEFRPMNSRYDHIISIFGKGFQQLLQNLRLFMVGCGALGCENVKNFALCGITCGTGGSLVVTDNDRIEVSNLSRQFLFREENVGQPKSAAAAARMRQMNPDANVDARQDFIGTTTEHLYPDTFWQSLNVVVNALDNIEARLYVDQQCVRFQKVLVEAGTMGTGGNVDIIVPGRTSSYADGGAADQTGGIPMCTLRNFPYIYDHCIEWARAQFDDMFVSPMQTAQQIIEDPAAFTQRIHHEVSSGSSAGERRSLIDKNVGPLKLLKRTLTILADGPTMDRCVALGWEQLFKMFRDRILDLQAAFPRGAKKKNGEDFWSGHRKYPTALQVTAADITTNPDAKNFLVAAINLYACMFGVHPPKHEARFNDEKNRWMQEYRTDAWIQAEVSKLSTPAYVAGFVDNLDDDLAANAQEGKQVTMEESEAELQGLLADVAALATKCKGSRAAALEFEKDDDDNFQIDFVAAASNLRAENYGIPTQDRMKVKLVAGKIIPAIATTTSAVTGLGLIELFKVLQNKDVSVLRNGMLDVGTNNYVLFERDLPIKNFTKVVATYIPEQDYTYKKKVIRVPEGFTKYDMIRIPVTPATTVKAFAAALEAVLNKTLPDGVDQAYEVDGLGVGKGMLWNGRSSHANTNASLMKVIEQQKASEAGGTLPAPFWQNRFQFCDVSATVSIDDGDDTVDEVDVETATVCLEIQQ
# [3] = biological target: AMP-activated protein kinase, AMPK (Homo sapiens) (UniProt P54646+O43741+P54619+Q9UGJ0+Q9Y478+Q13131+Q9UGI9); assay: AMP-dependent Kinase enzyme assay. An in vitro enzyme assay that detects ADP turnover that is directly proportional to AMPK activity. This uses naive AMPK that is activated during the assay with MK-8722; format: functional; conditions: 30 µM
# [4] = biological target: Sialic acid-binding Ig-like lectin 9 (Homo sapiens) (UniProt Q9Y336); assay: Hs-Siglec9 ALPHAscreen SOP 20170721; conditions: 10 µM
# Trypanosoma cruzi = assay: Trypanosoma cruzi phosphomannomutase and mannose-1-phosphate guanylyltransferase assay; format: functional; conditions: 10 µM
# [5] = biological target: T2, Arginase-2, mitochondrial (Homo sapiens) (UniProt P78540); assay: in vitro enzyme assay to detect the production of urea directly proportional to the activity of Arginase II; format: functional; conditions: 33.3 µM; further: in the data most compounds retested in dose-response had high values
# T2 sequence (whole entry): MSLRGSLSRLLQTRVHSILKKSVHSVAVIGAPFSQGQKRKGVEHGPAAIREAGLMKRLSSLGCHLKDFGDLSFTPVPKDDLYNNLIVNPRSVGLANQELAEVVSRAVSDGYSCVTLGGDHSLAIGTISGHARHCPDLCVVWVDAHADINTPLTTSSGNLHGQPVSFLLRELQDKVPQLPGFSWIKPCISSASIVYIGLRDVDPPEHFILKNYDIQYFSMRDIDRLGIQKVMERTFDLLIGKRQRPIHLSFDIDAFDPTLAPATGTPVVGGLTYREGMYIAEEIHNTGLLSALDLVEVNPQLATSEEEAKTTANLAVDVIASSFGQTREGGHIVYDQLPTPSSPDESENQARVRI
# [6] = biological target: T3, Proteasome subunit beta (Trypanosoma cruzi) (UniProt O96673); assay: Trypanosoma cruzi proteasome chymotrypsin-like activity (TcProtChymo) assay.; further: in the data most compounds retested in dose-response had high values; format: functional; conditions: 9.37 µM
# T3 sequence (whole entry): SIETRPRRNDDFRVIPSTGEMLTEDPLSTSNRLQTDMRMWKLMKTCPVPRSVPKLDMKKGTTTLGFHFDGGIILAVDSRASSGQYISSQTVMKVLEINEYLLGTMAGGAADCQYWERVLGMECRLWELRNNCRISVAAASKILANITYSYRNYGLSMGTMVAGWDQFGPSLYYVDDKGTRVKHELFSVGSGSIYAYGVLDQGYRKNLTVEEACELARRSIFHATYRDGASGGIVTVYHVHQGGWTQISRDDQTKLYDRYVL
# Homo sapiens = species on record: Homo sapiens; assay: To identify inhibition of the IFN signalling (Jak-Stat) pathway via expression of an eGFP reporter gene under the control of an IFN-stimulated response element (ISRE) containing MxA promoter.; format: functional; conditions: 30 µM
# [7] = biological target: T4, Tyrosyl-tRNA synthetase, putative (Trypanosoma cruzi (strain CL Brener)) (UniProt Q4DSP6); assay: Trypanosoma cruzi tyrosyl tRNA synthetase (TcYRS) _High Tyrosine SOP; format: functional; conditions: 30 µM; further: in the data most compounds retested in dose-response had high values
# T4 sequence (whole entry): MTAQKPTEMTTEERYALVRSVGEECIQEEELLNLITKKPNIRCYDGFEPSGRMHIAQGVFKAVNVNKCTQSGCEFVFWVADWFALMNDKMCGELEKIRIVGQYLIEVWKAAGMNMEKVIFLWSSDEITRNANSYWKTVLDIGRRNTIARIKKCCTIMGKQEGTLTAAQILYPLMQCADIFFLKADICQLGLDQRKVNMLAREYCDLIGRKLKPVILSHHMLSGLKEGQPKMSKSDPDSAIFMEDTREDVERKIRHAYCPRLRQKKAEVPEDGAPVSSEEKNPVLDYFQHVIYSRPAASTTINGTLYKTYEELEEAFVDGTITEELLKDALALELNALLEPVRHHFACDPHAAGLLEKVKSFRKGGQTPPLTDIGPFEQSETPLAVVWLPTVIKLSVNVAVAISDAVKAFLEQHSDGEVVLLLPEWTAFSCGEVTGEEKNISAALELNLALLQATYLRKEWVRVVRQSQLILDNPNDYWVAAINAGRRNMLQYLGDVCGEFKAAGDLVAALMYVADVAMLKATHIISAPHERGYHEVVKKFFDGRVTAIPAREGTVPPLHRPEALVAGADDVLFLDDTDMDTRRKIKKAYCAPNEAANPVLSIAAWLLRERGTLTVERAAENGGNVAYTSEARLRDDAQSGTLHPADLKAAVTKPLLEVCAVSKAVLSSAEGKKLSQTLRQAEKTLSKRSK
# [8] = biological target: T4, Tyrosyl-tRNA synthetase, putative (Trypanosoma cruzi (strain CL Brener)); assay: Trypanosoma cruzi tyrosyl tRNA synthetase (TcYRS) SOP; format: functional; conditions: 30 µM
# [9] = biological target: Chromo domain-containing protein 1 (Saccharomyces cerevisiae (strain ATCC 204508 / S288c) (Baker's yeast)) (UniProt P32657); assay: ScCHD-1 Enzyme Inhibition Assay; format: functional; conditions: 30 µM; further: in the data most compounds retested in dose-response had high values
# Sequence of Chromo domain-containing protein 1 (Saccharomyces cerevisiae (strain ATCC 204508 / S288c) (Baker's yeast)) (P32657 whole entry, the tested form may be a part): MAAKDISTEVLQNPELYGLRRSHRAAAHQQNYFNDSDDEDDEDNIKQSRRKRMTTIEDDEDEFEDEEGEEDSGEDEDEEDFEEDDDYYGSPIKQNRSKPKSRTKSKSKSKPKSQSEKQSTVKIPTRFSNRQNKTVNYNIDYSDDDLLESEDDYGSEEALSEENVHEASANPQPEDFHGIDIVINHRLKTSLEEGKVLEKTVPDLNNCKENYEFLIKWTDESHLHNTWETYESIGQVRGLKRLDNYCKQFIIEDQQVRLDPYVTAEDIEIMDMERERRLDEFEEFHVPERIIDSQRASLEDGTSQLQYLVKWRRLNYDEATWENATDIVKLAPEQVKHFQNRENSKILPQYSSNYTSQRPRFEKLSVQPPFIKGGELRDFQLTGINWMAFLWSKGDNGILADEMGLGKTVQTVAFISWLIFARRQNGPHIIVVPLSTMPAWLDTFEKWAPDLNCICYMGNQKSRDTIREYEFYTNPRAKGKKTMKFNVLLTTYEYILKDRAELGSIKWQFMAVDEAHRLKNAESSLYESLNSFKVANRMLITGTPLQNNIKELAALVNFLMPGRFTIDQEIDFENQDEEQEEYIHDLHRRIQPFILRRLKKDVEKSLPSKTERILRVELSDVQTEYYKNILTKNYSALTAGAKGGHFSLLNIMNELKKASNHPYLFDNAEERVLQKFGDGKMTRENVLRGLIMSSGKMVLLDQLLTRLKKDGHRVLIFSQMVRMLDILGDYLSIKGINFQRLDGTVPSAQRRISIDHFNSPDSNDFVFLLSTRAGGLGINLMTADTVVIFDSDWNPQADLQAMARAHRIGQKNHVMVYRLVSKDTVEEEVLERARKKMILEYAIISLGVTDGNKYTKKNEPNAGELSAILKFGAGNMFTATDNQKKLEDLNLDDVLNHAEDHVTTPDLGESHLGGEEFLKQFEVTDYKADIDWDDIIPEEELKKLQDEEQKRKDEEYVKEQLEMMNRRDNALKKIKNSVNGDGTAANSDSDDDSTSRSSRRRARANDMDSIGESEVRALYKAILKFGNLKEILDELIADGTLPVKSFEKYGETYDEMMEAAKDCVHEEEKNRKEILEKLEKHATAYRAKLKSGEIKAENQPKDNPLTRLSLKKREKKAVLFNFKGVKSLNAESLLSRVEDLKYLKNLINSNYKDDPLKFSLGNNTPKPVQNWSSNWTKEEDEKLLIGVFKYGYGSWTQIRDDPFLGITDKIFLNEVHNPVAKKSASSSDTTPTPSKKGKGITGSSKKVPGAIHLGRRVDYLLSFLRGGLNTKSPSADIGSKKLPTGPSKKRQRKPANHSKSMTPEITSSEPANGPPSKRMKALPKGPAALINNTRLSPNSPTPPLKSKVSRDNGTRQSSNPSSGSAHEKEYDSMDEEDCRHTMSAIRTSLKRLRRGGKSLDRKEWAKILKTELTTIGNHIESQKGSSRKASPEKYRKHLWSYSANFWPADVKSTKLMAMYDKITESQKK
# Sequence of Sialic acid-binding Ig-like lectin 9 (Homo sapiens) (Q9Y336 whole entry): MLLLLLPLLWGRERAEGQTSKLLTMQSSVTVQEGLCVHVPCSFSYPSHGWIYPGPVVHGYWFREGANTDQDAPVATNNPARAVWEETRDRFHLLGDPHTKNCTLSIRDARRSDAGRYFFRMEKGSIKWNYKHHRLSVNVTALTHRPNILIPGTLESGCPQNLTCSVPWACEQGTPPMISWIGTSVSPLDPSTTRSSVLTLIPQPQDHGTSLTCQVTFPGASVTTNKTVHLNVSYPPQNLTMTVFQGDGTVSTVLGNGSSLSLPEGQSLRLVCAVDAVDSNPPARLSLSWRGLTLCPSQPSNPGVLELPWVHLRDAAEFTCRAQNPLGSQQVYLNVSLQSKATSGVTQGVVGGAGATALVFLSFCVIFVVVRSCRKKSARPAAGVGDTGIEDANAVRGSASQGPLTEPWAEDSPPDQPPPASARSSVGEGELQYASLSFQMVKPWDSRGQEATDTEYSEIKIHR
# Sequence of Protein translocase subunit SecA (Escherichia coli (strain K12)) (P10408 whole entry): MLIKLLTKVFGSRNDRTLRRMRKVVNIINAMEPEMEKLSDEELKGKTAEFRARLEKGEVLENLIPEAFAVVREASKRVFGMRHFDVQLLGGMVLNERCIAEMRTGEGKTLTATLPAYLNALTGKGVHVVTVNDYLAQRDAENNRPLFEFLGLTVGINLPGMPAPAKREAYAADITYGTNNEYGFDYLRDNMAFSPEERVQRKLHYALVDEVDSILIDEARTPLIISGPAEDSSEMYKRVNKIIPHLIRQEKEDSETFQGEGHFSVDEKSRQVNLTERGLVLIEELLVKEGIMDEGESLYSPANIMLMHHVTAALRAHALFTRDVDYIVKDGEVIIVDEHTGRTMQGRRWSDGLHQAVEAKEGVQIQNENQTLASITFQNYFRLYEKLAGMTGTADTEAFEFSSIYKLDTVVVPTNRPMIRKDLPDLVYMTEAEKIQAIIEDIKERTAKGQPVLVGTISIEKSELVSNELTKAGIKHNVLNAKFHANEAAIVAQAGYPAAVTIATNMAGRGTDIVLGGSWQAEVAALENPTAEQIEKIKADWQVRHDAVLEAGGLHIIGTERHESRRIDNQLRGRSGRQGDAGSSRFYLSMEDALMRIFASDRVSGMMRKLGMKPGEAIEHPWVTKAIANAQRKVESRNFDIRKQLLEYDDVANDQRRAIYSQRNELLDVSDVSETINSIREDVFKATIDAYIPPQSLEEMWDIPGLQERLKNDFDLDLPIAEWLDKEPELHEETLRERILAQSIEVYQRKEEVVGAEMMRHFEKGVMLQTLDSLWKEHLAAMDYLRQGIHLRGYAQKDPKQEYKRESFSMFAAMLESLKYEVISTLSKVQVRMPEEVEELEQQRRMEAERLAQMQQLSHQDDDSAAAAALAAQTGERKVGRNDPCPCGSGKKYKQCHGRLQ
Structure (SMILES),Percent Effect [1],Percent Effect [2],Percent Effect [3],Percent Effect [4],Percent Effect (Trypanosoma cruzi),Percent Effect [5],Percent Effect [6],Percent Effect (Homo sapiens),Percent Effect [7],Percent Effect [8],Percent Effect [9]
CCc1nnsc1C(=O)NCCn1nc2ccccn2c1=O,-5.54%,18.9%,-7.77%,20.2%,5.66%,4.25%,8.8%,-0.849%,6.93%,18.3%,-9.16%
CC(Cc1ccco1)NC(=O)Nc1ccc(S(C)(=O)=O)nc1 (stereo unspecified),-4.47%,18.4%,-6.45%,-1.24%,4.13%,-0.383%,9.52%,21.8%,9.31%,19.5%,-12.4%
O=C(NC1CC1)[C@@H]1CCO[C@@H]2CCN(C3CCOCC3)C[C@H]21,-7.35%,2.6%,3.75%,6.23%,4.62%,5.52%,8.49%,-3.98%,6.45%,13.6%,0.47%
O=C1[C@@H]2CCN(Cc3ccoc3)C[C@@H]2OCCN1c1ccccc1,-5.21%,10.7%,13%,1.36%,-2.95%,8.16%,5.02%,5.67%,3.19%,11.5%,1.78%
Cc1nc(N(C)C)nc2c1COCC21CCN(C(=O)NC(C)C)C1 (stereo unspecified),-5.29%,0%,-0.0672%,2.32%,2.15%,-2.08%,4.82%,-1.11%,0.99%,18.3%,-4.61%
CC(C)N1CCC(Cc2cc(-c3ccccc3C(=O)O)ncn2)CC1,-1.66%,52.7%,4.35%,-7.29%,-0.988%,2.09%,5.3%,17.4%,4.3%,6.49%,-7.12%
CCOC(=O)N1CCN(c2nc(NCCCO)c3ccccc3n2)CC1,-3.88%,-1.33%,5.25%,7.39%,5.5%,-0.88%,0.739%,15.2%,2.12%,5.13%,-3.87%
CCN(CC(=O)NC)C(=O)Cc1nc(-c2ccco2)oc1C,-8.15%,5.33%,-6.53%,3.51%,0.876%,5.73%,16.9%,10.7%,8.2%,13.6%,-5.99%
O=C(c1ccc(Br)o1)N1CCCCC1Cn1cccn1 (stereo unspecified),-1.08%,2.7%,-1.88%,12.6%,0.279%,0.924%,15.3%,18.2%,0.99%,3.66%,0.762%
Fc1ccc(CN2CCCC(Cn3cncn3)C2)c2ncccc12 (stereo unspecified),-5.33%,5.2%,-0.904%,8.63%,1.67%,-1.38%,12.2%,-1.67%,5.38%,11.1%,1.09%
COc1ccc(C2=CCN(C(=O)C3CCCN(C(N)=O)C3)CC2)cc1 (stereo unspecified),-3.88%,7.89%,4.4%,-4.74%,7.75%,-2.52%,12.9%,2.88%,6.4%,18.5%,-7.24%
CCN(Cc1ccc2c(c1)OCCO2)C(=O)NC(C)Cn1ccnc1 (stereo unspecified),-0.244%,23.4%,-1.99%,-9.3%,-9.74%,3.56%,10.8%,19.8%,3.88%,9.76%,-7.71%
Cc1cccc(-n2c(C)cc(C(=O)N3CCn4c(C)nnc4C3)c2C)c1,-3.26%,10.5%,-12.3%,9.36%,2.15%,-3.6%,7.19%,3.33%,11.3%,16.1%,-0.518%
CCC(=O)N1CCC2(COCc3c(C)nc(N(C)C)nc32)C1 (stereo unspecified),-9.59%,0%,0.948%,16.9%,-0.586%,-0.417%,10.7%,4.78%,0%,3.66%,-4.5%
Cc1cc(S(=O)(=O)N2CCC(S(C)(=O)=O)CC2)ccc1F,-4.08%,5.2%,6.02%,4.37%,-0.493%,8.39%,-2.96%,14.6%,4.23%,11.5%,-5.25%
O=C1COC2(CCN(Cc3ccc(F)cc3)CC2)CN1,-4.15%,2.7%,2.05%,-2.96%,6.25%,-0.417%,10.2%,-6.9%,5.94%,15.8%,-6.08%
